# Test results published in PubChem BioAssay (EPA / NIEHS).
# Results filed as inconclusive are left out. Calls of active or inactive are those of the source. How the source made its calls: active means hit-call score of the fitted dose curve at least 0.9, where 1 is the maximum; inconclusive means response in the unintended direction; inactive means score below 0.9.
# Key:
# [1] = molecular target: Luciferin 4-monooxygenase (Photinus pyralis) (UniProt P08659); test: CCTE_Simmons_QuantiLum_inhib_2: CCTE's Firefly Luciferase Inhibition Assay, Simmons Lab (AID 2283767)
# Luciferin 4-monooxygenase (Photinus pyralis), sequence (P08659 whole entry, looked up): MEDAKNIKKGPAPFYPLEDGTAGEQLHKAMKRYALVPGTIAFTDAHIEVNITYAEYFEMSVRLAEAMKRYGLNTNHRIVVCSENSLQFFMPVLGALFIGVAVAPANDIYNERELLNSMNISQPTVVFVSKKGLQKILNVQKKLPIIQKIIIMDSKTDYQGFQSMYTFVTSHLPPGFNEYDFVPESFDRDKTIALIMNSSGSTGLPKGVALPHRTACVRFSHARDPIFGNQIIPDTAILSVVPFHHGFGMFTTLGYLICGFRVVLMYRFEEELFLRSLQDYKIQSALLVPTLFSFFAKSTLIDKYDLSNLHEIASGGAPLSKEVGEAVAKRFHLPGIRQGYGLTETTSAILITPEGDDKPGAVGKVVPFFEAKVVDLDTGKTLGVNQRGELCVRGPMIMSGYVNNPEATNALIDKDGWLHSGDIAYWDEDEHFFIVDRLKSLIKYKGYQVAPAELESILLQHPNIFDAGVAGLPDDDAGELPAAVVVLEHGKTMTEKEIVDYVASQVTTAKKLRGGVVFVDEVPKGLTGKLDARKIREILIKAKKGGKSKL
# Method in brief: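 First, 5 ng purified luciferase in phosphate buffer with BSA is dispensed per well. Next, test chemicals (5 nM to 87.5 uM final, 0.5% DMSO) are added and incubated 30 min at 37C in darkness. Finally, luciferin reagent is injected and luminescence read kinetically.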
# [2] = ACEA_AR_agonist_AUC_viability: ACEA Biosciences xCELLigence Real-Time Cell Analysis on Androgen Receptor Agonism for Viability (AID 2283775);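 on AC50: viability read 80 hours after compound addition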
# Method in brief: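 22Rv1 cells; impedance growth kinetics; 8-pt 1:4 dilutions from 100 uM top final, ≤0.5% DMSO; n = 2; 80 h read; AUC viability, loss-of-signal vs DMSO.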
# [3] = ACEA_AR_antagonist_AUC_viability: ACEA Biosciences xCELLigence Real-Time Cell Analysis on Androgen Receptor Antagonism for Viability (AID 2283776);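 further: 22Rv1 human prostate cancer cells growing on impedance electrode plates; area under impedance growth curve at 80 h after dosing as viability; hits lower the growth signal relative to DMSO meaning cytotoxicity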
# Method in brief: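 Impedance read-out (RT-CES): area under growth curve at 80 h post-dose, loss of signal scored vs DMSO baseline. 22Rv1 cells; 8-pt 1:4 series, top 100 uM final, ≤0.5% DMSO; biological duplicate.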
# [4] = ArunA_CellTiter_hNP: Viability Assessment in the ArunA Biomedical's Oris Neural Crest (hNC) Cell Migration Assay (AID 2283753)
# Method in brief: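 Viability read with CellTiter 96 Aqueous One after 72 h chemical exposure of human hNP1 neuroprogenitors, which were plated on Matrigel in LIF/bFGF medium 16 h beforehand. Endpoint fitted in positive direction relative to DMSO.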
# [5] = ArunA_Migration_hNP: ArunA Biomedical's Oris Neuroprogenitor (hNP) Cell Migration Assay (AID 2283754)
# Method in brief: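 Readout is calcein-AM fluorescence (ex494/em517) of cells migrating into the detection zone, relative to DMSO. hNP1 cells (H9-derived) grown on Matrigel behind stoppers 16 h, then stoppers pulled and chemical applied 72 h; cytochalasin D as control.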
# [6] = ArunA_Migration_hNC: ArunA Biomedical's Oris Neural Crest (hNC) Cell Migration Assay (AID 2283755)
# Method in brief: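 Calcein-AM fluorescence (ex494 nm/em 517 nm) in the stopper-defined detection zone quantifies migration of hNC cells after 72 h chemical exposure; 60,000 cells/well plated on Matrigel with LIF and bFGF, 16 h pre-incubation. DMSO baseline.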
# [7] = ArunA_NOG_NucleusCount: ArunA Biomedical's Neurite Outgrowth (NOG) Assay for Nucleus Count (AID 2283756)
# Method in brief: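 Viable neuron count, from Hoechst nuclei passing size and intensity gates, imaged at 20x on differentiated H9-derived human neurons. Exposure lasted 48 h from seeding; activity was scored relative to DMSO.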
# [8] = ArunA_NOG_NeuriteLength: ArunA Biomedical's Neurite Outgrowth (NOG) Assay for Neurite Length (AID 2283757)
# Method in brief: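 Total neurite length per neuron, from traced βIII-tubulin-labelled processes longer than 10 um on viable Hoechst-gated cells, was scored as decrease from DMSO. Cells were hESC (H9)-derived neurons given 48 h chemical exposure immediately after seeding.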
# [9] = ArunA_NOG_NeuritesPerNeuron: ArunA Biomedical's Neurite Outgrowth (NOG) Assay for Neurites Per Neuron (AID 2283758)
# Method in brief: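 Differentiated human H9-derived neurons exposed to chemicals for 48 h from seeding, then stained with Hoechst and βIII-tubulin/DyLight 488. Automated imaging counted neurites (processes >10 um) per valid neuron; loss of signal versus DMSO scored.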
# [10] = ArunA_NOG_BranchPointsPerNeurite: ArunA Biomedical's Neurite Outgrowth (NOG) Assay for Branch Points Per Neurite (AID 2283759)
# Method in brief: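 Automated image analysis traced neurites (processes >10 um) from valid cell bodies after Hoechst and βIII-tubulin staining. hNN cells from H9 embryonic stem cells, 48 h exposure. Fitted bidirectionally against DMSO.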
# [11] = system: zebrafish Androgen Receptor (AR), gene 100005148; test: ATG_zfAR_XSP1: Attagene TRANS-FACTORIAL Multi-Species (XSP1) HepG2 Assay for zebrafish Androgen Receptor (AR) (AID 2283771)
# Method in brief: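 Gain-of-signal versus DMSO was measured as reporter transcripts quantified by RT-PCR, fluorescent labelling and capillary electrophoresis after 24 h chemical exposure. The cells were HepG2 expressing a chimeric zebrafish AR-GAL4, co-stimulated with 3 nM 6-alpha-fluorotestosterone.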
# [12] = molecular target: zebrafish Estrogen Receptor (ESR1), esr1 (gene 259252) (UniProt P57717); test: ATG_zfER1_XSP1: Attagene TRANS-FACTORIAL Multi-Species (XSP1) HepG2 Assay for zebrafish Estrogen Receptor (ESR1) (AID 2283772)
# zebrafish Estrogen Receptor (ESR1), esr1 (gene 259252), sequence (P57717 whole entry, looked up, the tested form may be a part): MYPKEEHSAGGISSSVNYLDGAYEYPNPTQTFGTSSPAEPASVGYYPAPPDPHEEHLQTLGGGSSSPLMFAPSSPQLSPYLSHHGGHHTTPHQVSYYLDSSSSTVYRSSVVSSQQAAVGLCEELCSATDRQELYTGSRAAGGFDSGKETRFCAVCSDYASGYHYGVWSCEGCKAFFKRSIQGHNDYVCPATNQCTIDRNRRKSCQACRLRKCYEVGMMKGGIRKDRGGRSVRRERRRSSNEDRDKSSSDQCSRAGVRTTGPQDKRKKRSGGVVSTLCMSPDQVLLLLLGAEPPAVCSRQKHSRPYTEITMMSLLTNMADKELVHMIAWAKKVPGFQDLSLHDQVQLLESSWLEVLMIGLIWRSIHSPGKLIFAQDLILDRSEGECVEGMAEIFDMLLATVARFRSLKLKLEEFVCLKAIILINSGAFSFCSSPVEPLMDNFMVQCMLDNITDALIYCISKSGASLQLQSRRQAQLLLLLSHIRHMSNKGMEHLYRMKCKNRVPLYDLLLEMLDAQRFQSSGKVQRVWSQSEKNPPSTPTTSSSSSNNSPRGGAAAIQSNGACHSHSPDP
# Method in brief: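 Transfect HepG2 with GAL4-UAS multi-reporter constructs; treat 24 h (medium carries 3 nM 6-alpha-fluorotestosterone); extract RNA, reverse-transcribe, PCR-amplify, FAM-label, digest with HpaI; resolve by capillary electrophoresis and compare against DMSO baseline.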
# [13] = system: zebrafish Estrogen Receptor (ESR2B), gene 317733; test: ATG_zfER2b_XSP1: Attagene TRANS-FACTORIAL Multi-Species (XSP1) HepG2 Assay for zebrafish Estrogen Receptor (ESR2B) (AID 2283773)
# Method in brief: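 Multiplexed TRANS format in transfected HepG2 liver cells, chimeric NR-Gal4 from zebrafish ESR2B. 24 h dosing; medium contains 3 nM 6-alpha-fluorotestosterone. mRNA induction by RT-PCR/CE, positive direction vs DMSO.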
# [14] = system: frog Estrogen Receptor (ESR2), gene 100174814; test: ATG_frER2_XSP1: Attagene TRANS-FACTORIAL Multi-Species (XSP1) HepG2 Assay for frog Estrogen Receptor (ESR2) (AID 2283774)
# Method in brief: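 HepG2, transient MRTU transfection (GAL4-UAS reporters, exogenous NR-Gal4 chimeras); 24 h compound exposure; 3 nM 6α-fluorotestosterone co-added; total RNA → RT-PCR → 6-FAM primer extension → HpaI → CE. Positive direction vs DMSO.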
# [15] = system: frog Estrogen Receptor (ESR1), gene 398734; test: ATG_frER1_XSP1: Attagene TRANS-FACTORIAL Multi-Species (XSP1) HepG2 Assay for frog Estrogen Receptor (ESR1) (AID 2283777)
# Method in brief: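 Transient MRTU transfection, HepG2 (human liver); 24 h dosing, 3 nM 6α-fluorotestosterone co-added; RNA → RT-PCR → 6-FAM labeling → CE; upward activity vs DMSO.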
# [16] = system: zebrafish Estrogen Receptor (ESR2A), gene 317734; test: ATG_zfER2a_XSP1: Attagene TRANS-FACTORIAL Multi-Species (XSP1) HepG2 Assay for zebrafish Estrogen Receptor (ESR2A) (AID 2283778)
# Method in brief: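 Transient transfection of HepG2 (human liver) with MRTU constructs; chemical dosing for 24 h; medium contained 3 nM 6-alpha-fluorotestosterone to partly stimulate AR. RT-PCR/CE fluorescence of reporter transcripts; positive direction vs DMSO.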
# [17] = molecular target: chicken Estrogen Receptor (ESR1), ESR1 (gene 396099) (UniProt P06212); test: ATG_chERa_XSP1: Attagene TRANS-FACTORIAL Multi-Species (XSP1) HepG2 Assay for chicken Estrogen Receptor (ESR1) (AID 2283779)
# chicken Estrogen Receptor (ESR1), ESR1 (gene 396099), sequence (P06212 whole entry, looked up, the tested form may be a part): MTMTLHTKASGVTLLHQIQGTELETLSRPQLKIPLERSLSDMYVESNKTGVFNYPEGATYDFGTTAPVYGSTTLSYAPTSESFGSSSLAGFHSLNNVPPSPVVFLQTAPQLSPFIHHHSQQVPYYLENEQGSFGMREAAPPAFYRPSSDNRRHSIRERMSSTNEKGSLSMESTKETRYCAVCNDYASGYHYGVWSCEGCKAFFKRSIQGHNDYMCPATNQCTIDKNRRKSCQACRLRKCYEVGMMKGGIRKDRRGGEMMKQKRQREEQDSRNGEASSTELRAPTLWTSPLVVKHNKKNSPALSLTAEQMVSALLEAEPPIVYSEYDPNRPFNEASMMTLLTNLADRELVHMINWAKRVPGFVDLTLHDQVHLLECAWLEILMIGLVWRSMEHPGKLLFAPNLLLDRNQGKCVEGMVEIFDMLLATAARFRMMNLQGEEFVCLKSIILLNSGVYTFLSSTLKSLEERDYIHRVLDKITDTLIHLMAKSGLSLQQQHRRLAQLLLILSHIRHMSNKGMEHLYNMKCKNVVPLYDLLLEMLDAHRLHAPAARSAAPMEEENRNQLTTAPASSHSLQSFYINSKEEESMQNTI
# Method in brief: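 Read-out: fluorescent reporter mRNA fragments resolved by capillary electrophoresis after RT-PCR and HpaI digestion. Transfected HepG2 cells carried chimeric NR-Gal4 constructs, were dosed 24 h with 3 nM 6-alpha-fluorotestosterone added, and activity was fitted upward relative to DMSO.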
# [18] = molecular target: Estrogen receptor (Homo sapiens) (UniProt P03372); test: ATG_hERa_XSP1: Attagene TRANS-FACTORIAL Multi-Species (XSP1) HepG2 Assay for human Estrogen Receptor (ESR1) (AID 2283780)
# Estrogen receptor (Homo sapiens), sequence (P03372 whole entry, looked up, the tested form may be a part): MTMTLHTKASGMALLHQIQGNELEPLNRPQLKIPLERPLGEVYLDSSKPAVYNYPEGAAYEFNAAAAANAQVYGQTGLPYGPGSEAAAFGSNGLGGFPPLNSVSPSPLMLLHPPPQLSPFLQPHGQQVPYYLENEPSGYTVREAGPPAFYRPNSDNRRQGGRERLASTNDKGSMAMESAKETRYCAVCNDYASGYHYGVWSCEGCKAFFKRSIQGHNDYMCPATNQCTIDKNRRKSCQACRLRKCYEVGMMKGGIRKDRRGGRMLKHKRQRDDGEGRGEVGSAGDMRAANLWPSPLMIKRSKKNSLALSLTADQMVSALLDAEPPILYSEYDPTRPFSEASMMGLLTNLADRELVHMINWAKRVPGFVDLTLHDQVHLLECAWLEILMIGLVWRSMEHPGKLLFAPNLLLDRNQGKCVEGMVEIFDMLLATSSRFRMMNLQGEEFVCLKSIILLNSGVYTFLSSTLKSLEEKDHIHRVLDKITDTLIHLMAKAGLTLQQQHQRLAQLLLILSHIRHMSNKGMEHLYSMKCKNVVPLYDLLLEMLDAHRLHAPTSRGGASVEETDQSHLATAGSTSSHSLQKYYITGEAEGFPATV
# Method in brief: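 Reporter transcripts from multiplexed GAL4-UAS units driven by NR-Gal4 chimeras in transiently transfected HepG2 were measured by RT-PCR with capillary electrophoresis 24 h post-dose, with 3 nM 6-alpha-fluorotestosterone present; gain-of-signal relative to DMSO.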
# [19] = system: turtle Estrogen Receptor (ESR1), gene 101933533; test: ATG_trERa_XSP1: Attagene TRANS-FACTORIAL Multi-Species (XSP1) HepG2 Assay for turtle Estrogen Receptor (ESR1) (AID 2283781)
# Method in brief: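 Transfect HepG2 with reporter units → dose chemical 24 h (medium has 3 nM 6-alpha-fluorotestosterone) → isolate RNA, RT-PCR → FAM primer extension, HpaI digest → capillary electrophoresis; gain of signal vs DMSO.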
# [20] = ACEA_ER_AUC_viability: ACEA Biosciences xCELLigence Real-Time Cell Analysis on Estrogen Receptor Agonism for Viability (AID 2283782);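 further: hit means loss of impedance signal meaning reduced cell growth or viability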
# Method in brief: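 Read-out: real-time electrical impedance (RT-CES) area under curve, loss of signal taken as reduced viability, normalized to DMSO baseline. T-47D cells, charcoal-stripped serum medium, compounds up to 100 uM final, continuous exposure, 80 h.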
structure (smiles),measurement,setting,value
O=C(O)CCN(C1(C(=O)NO)CCCC1)S(=O)(=O)c1ccc(Oc2ccc(F)cc2)cc1,outcome,[1],inactive
same,outcome,[2],inactive
same,outcome,[3],inactive
CC(C)=CCC/C(C)=C\CO,outcome,[1],inactive
same,outcome,[3],inactive
CC(C)=CCCC(C)=CC=O,outcome,[1],inactive
same,outcome,[2],inactive
same,outcome,[3],inactive
O=C(CCCCCCCCc1cccnc1)N1CCC(C=C(c2ccccc2)c2ccccc2)CC1,outcome,[1],inactive
same,AC50,[2],11.4 µM (active)
same,AC50,[3],12.1 µM (active)
Nc1nc2ncc(CNc3ccc(C(=O)N[C@@H](CCC(=O)O)C(=O)O)cc3)nc2c(=O)[nH]1,outcome,[1],inactive
same,outcome,[2],inactive
same,outcome,[3],inactive
O=P(OC(CCl)CCl)(OC(CCl)CCl)OC(CCl)CCl,outcome,[4],inactive
same,outcome,[5],inactive
same,AC50,[6],1.97 µM (active)
same,outcome,[7],inactive
same,outcome,[8],inactive
same,outcome,[9],inactive
same,outcome,[10],inactive
same,outcome,[1],inactive
same,outcome,[11],inactive
same,outcome,[12],inactive
same,AC50,[13],20.8 µM (active)
same,AC50,[14],26 µM (active)
same,AC50,[2],31.8 µM (active)
same,AC50,[3],29.8 µM (active)
same,AC50,[15],3.06 µM (active)
same,outcome,[16],inactive
same,AC50,[17],3.85 µM (active)
same,AC50,[18],2.78 µM (active)
same,AC50,[19],5.66 µM (active)
same,outcome,[20],inactive
